Key:
Details in all cases: concentration: 1 μM, replicates: in singlicate; n = 1
ULK2 = test system: ULK2
ULK3 = test system: ULK3
VEGFR2 = test system: T1, VEGFR2
T1 construct: gene KDR

VPS34 = test system: T2, VPS34
T2 construct: gene PIK3C3

VRK2 = test system: VRK2
WEE1 = test system: WEE1
WEE2 = test system: WEE2
WNK1 = test system: WNK1
WNK2 = test system: WNK2
WNK3 = test system: WNK3
WNK4 = test system: WNK4
YANK1 = test system: T3, YANK1
T3 construct: gene STK32A

YANK2 = test system: T4, YANK2
T4 construct: gene STK32B

YANK3 = test system: T5, YANK3
T5 construct: gene STK32C

YES = test system: T6, YES
T6 construct: gene YES1

YSK1 = test system: T7, YSK1
T7 construct: gene STK25

YSK4 = test system: T8, YSK4
T8 construct: gene MAP3K19

ZAK = test system: ZAK
ZAP70 = test system: ZAP70
p38-alpha = test system: T9, p38-alpha
T9 construct: gene MAPK14
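Note: KINOMEscan kinase panel screen.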

SMILES | %Inh (ULK2) | %Inh (ULK3) | %Inh (VEGFR2) | %Inh (VPS34) | %Inh (VRK2) | %Inh (WEE1) | %Inh (WEE2) | %Inh (WNK1) | %Inh (WNK2) | %Inh (WNK3) | %Inh (WNK4) | %Inh (YANK1) | %Inh (YANK2) | %Inh (YANK3) | %Inh (YES) | %Inh (YSK1) | %Inh (YSK4) | %Inh (ZAK) | %Inh (ZAP70) | %Inh (p38-alpha)
COc1cc2c(Nc3cccc(NC(=O)c4ccccc4)c3)ncnc2cc1OCCCN1CCOCC1 [GSK223810] | 0% | 24% | 28% | 0% | 10% | 0% | 40% | 4% | 10% | 0% | 0% | 7% | 0% | 2% | 15% | 12% | 36% | 0% | 0% | 81%
CNc1nccc(-c2c(-c3ccc(F)cc3)ncn2CCCN2CCOCC2)n1 [SB-222516] | 0% | 17% | 0% | 0% | 0% | 0% | 9% | 1% | 0% | 0% | 0% | 0% | 0% | 0% | 0% | 0% | 7% | 6% | 5% | 13%
NC(=O)c1sc(-n2cnc3ccccc32)cc1OCc1ccccc1F [GSK1024306] | 0% | 9% | 6% | 31% | 7% | 7% | 0% | 3% | 27% | 23% | 0% | 0% | 0% | 0% | 0% | 0% | 2% | 0% | 0% | 93.4%
Cl.O=S(=O)(c1cccc(F)c1)c1ccc(Nc2ncnc3cc(Br)sc23)cc1Cl [GSK306886] | 0% | 8% | 3% | 0% | 0% | 20% | 9% | 4% | 9% | 0% | 0% | 0% | 0% | 0% | 14% | 30% | 0% | 6% | 0% | 42%

From article PMC5540273 (PLoS ONE, 2017)
